High-throughput results (PubChem)
A selection: hits, their analogues and other compounds. The true share with any hit is near 7%.
GCN5L2 inh = qHTS Assay for Inhibitors of GCN5L2; GCN5L2 HAT assay, ThioGlo1 CoA-SH fluorescence; Histone acetyltransferase KAT2A (Homo sapiens), Q92830; 390,000 tested, 0.21% active; Potency, µM (series often up to 58.9 µM), for the others: at the top dose activity change, negative = inhibition, usual class: inhibitors; also: potency is read from the fitted curve at half-maximal effect; % is scaled to controls: 0 for no effect and ±100 for the full control effect
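Compounds, pin-transferred from DMSO stocks, meet 20nM GCN5L2 for 15 min before the reaction begins with H3(1-25) peptide (75uM) and acetyl-CoA (70uM). Thiol-reactive ThioGlo1 reports CoA release over 20 min at room temperature.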
PLK1 PBD inh = qHTS for Inhibitors of PLK1-PDB (polo-like kinase 1 - polo-box domain): Primary Screen; Plk1 PBD binding of FITC phosphopeptide, fluorescence polarization; Potency, µM, for inactives: max response, negative = inhibition, most hits filed as inhibitors; 360,000 tested, 2.8% active; AID 720504, 2013; also: potency is read from the fitted curve at half-maximal effect; series mostly up to about 57 µM; % is scaled to controls: 0 for no effect and ±100 for the full control effect; nearly all actives have a fitted effect of over 65% in size
Target sequence (P53350 whole entry, looked up, the tested form may be a part): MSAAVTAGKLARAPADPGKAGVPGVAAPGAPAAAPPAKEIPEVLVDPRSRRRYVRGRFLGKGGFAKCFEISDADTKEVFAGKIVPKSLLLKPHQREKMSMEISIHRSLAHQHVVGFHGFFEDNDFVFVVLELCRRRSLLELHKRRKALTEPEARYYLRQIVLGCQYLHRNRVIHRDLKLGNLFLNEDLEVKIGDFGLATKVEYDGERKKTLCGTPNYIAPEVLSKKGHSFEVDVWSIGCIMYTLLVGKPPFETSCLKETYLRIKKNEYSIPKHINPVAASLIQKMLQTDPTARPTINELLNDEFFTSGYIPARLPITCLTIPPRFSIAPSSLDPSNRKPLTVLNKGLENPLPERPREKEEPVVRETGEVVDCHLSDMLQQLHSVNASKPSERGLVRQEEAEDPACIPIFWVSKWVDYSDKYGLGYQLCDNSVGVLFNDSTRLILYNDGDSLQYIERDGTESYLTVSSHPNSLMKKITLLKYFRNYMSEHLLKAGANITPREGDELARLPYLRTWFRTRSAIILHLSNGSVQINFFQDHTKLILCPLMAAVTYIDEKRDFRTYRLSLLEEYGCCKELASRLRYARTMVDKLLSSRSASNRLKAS
PI5P4K alpha inh = qHTS for Inhibitors of phosphatidylinositol 5-phosphate 4-kinase (PI5P4K). Phosphatidylinositol 5-phosphate 4-kinase type-2 alpha (Homo sapiens), P48426. PI5P4Kalpha enzyme, ADP-Glo luminescence, 60 min; stronger effect = lower value. 330,000 tested, 1.2% active. max response, %; active = max response of -50% or lower; inconclusive = between -30% and -50%; inactive = -30% or higher; also: value at the top dose of about 77 µM; % is scaled to controls: 0 for no effect and ±100 for the full control effect
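Compounds were pin-transferred onto PI5P4Kalpha and substrate in HEPES pH 7.4 buffer with EGTA, CHAPS and 5% DMSO. ATP (5 microM final) started the reaction, which ran 60 minutes at room temperature before ADP-Glo detection.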
JMJD2A Tudor inh = qHTS Assay for Inhibitors of JMJD2A-Tudor Domain; AlphaScreen JMJD2A-Tudor / H3K4me3 peptide binding; Potency, µM (series often up to 114 µM), inactives show at the top dose activity change, negative = inhibition, usual class: inhibitors; 390,000 tested, 4.4% active; Lysine-specific demethylase 4A (Homo sapiens), O75164; also: potency is read from the fitted curve at half-maximal effect; % is scaled to controls: 0 for no effect and ±100 for the full control effect; nearly all actives have a fitted effect of over 50% in size
BAZ2B block = qHTS Assay for Inhibitors of BAZ2B; AlphaScreen BAZ2B-H3K14Ac peptide displacement; 360,000 tested, 4.4% active; Potency, µM (series often up to 114 µM), without a hit: at the top dose activity change, negative = inhibition, usual class: inhibitors; Bromodomain adjacent to zinc finger domain protein 2B (Homo sapiens), Q9UIF8; AID 504333, 2011; also: potency is read from the fitted curve at half-maximal effect; % is scaled to controls: 0 for no effect and ±100 for the full control effect; nearly all actives have a fitted effect of over 60% in size
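In this displacement format the biotinylated H3(5-23) peptide acetylated at Lys14 serves as ligand at 50 nM, with BAZ2B at 50 nM in PBS pH 7.4 containing 0.01% Tween-20. Donor and acceptor beads are 10 ug/mL final.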
HP1b binding inh = HTS for Inhibitors of HP1-beta Chromodomain Interactions with Methylated Histone Tails. AlphaScreen HP1-beta / biotin-H3K9me3 peptide binding. Potency, µM (top dose mostly 114 µM), for the others: at the highest dose activity change, negative = inhibition, usual class: inhibitors. 390,000 tested, 0.56% active. AID 540317, 2011; also: potency is read from the fitted curve at half-maximal effect; nearly all actives have a fitted effect of over 70% in size
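Compound inhibition of the preformed complex between 50 nM HP1-beta and 50 nM biotinylated H3K9me3 peptide was read by AlphaScreen. Buffer was PBS pH 7.4 with 0.01% Tween-20. Incubations ran 30 min at room temperature, with 10 ug/mL donor/acceptor beads.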
An asterisk follows results filed as active; ? = inconclusive; / = not tested or not shown; [ ] = dose if it differs, or a comment. Unless noted, calls follow the shape of the dose curve; as a rule, active = well fitted curve in the direction sought with a large enough effect; inconclusive = small, poorly fitted or top-dose-only effect, or another doubt; inactive = no such curve, though single readings can be large; an effect the other way counts as inactive or inconclusive.

SMILES	GCN5L2 inh	PLK1 PBD inh	PI5P4K alpha inh	JMJD2A Tudor inh	BAZ2B block	HP1b binding inh
CCn1c(CNC(=O)c2cccc(C)c2)nnc1SCC(=O)NC1=NCCS1	-1%	-12%	-1	-2%	-15%	17%
Cc1cc(Cl)c(OCCn2ccnc2)c(Br)c1	-4%	2%	-4	18µM*	?	?
CC(=O)c1ccc(-c2cnc3c(NC=O)cc(-c4cnn(C)c4)cn23)cc1	/	-21%	-57*	/	/	/
O=C(CCN1CCN(S(=O)(=O)c2ccc(F)cc2)CC1)Nc1ccccc1F	-15%	-2%	-1	-5%	-2%	30%
COc1ccc(NC(=O)CSc2nc3nc(C)c(Cc4ccc(C)cc4)c(C)n3n2)cc1OC	0%	/	/	-17%	-3%	5%
CCN(C(=O)c1ccco1)c1nc(-c2ccc(OC)cc2)cs1	-12%	-7%	28	12%	79µM*	5%
CCCn1c(=S)[nH]c2cc(C(=O)NCC3CCCO3)ccc2c1=O (centres undefined)	-10%	0%	1	-1%	-8%	51%
CCOC(=O)c1ccc(NC(=O)CCCn2nc(C)c3sc4ccccc4c3c2=O)cc1	-11%	/	/	-10%	-34%	60%
CC1(C(=O)OCC(=O)Nc2cc(S(=O)(=O)N3CCOCC3)ccc2Cl)CC1(Cl)Cl (centres undefined)	/	3%	0	-5%	/	53%
Cn1c(-c2cccc3ccccc23)n[nH]c1=S	-1%	-7%	5	20µM*	-5%	20%
O=c1cc(C(F)(F)F)nc(SCc2cccc3ccccc23)[nH]1	-19%	30µM*	35	-8%	-17%	32%
CC1=CC(C)(C)Nc2ccc(OC(=O)c3cccnc3)cc21	-7%	-7%	/	?	40µM*	-6%
COc1cc(NC(=O)c2ccc(-c3nc(CSc4ccccc4)c(C)o3)cc2)cc(OC)c1	-7%	/	/	-25%	-18%	23%
COc1ccc(Cc2nnc(N/N=C/c3ccc(O)cc3O)[nH]c2=O)cc1OC	-1%	-4%	?	14µM*	5µM*	31%
C=CCc1cc(Cl)ccc1OCCOCCNC(C)(C)C	19%	-4%	1	14µM*	50µM*	-30%
O=C(COc1c(Br)cc(Br)c2cccnc12)Nc1ccccc1F	-3%	-20%	?	-22%	50µM*	18%
CCOC(=O)C1=C(N)OC2=C(C(=O)CC(C)(C)C2)C1c1ccoc1 (centres undefined)	-7%	21µM*	-17	-5%[11.4 µM]	-10%	-6%
Nn1c(-c2ccco2)n[nH]c1=S	-8%	-10%	/	7.1µM*	50µM*	?
CC1=CC(=O)N(c2cccc3c(N4C(=O)C=C(C)C4=O)cccc23)C1=O	/	-29%	-63*	-15%	/	23%
Cc1ccc(C)c(-n2c(C)cc(/C=N/NC(=O)c3c(C)nc4cc(C)ccn34)c2C)c1	-12%	1%	-10	40µM*	-9%	-12%
Cc1ccc(CCNC(=O)C2CCCN(Cc3nc(-c4cccc(Cl)c4)oc3C)C2)cc1 (centres undefined)	4%	/	/	-30%	-20%	-10%
O=C/C(=C\Nc1ccc(Cl)cn1)c1nc2ccccc2o1	-11%	1%	-9	13µM*	-9%	7%
Cc1ccc2c(c1)c1c3n2CCN(CC#N)C3CCC1 (centres undefined)	1%	-8%	7	-21%	?	29%
CCC(C)c1ccc(C2C3=C(Nc4nc(N)[nH]c(=O)c42)c2ccccc2C3=O)cc1 (centres undefined)	-5%	-13%	-18	-10%	-12%	16%
CCCc1cc2c(=O)c(-c3nc4ccccc4s3)c(COCC(=O)O)oc2cc1O	-18%	-24%	-74*	?	-24%	15%
SMILES	GCN5L2 inh	PLK1 PBD inh	PI5P4K alpha inh	JMJD2A Tudor inh	BAZ2B block	HP1b binding inh
COc1ccccc1C1CC(=O)Oc2cc3c(cc21)OCO3 (centres undefined)	28µM*	/	/	/	/	/
COc1cc(OC)cc(-c2nc3nc(C)c(CCC(=O)Nc4ccc(C)cc4C)c(C)n3n2)c1	-3%	/	/	3%	-4%	32%
Cc1ccc(S(=O)(=O)N2CCOCC2)cc1C(=O)OCC(=O)N(Cc1ccccc1)C(C)C	-4%	4%	7	-11%	0%	27%
O=C(OCC1CCNCC1)c1ccc(F)cc1	/	-1%	1	2%	/	37%
Cn1cc(Cl)c(-c2n[nH]c(=S)n2C2CCCCC2)n1	-1%	-6%	8	4.5µM*	-19%	17%
O=C(CSc1ncc(-c2ccccc2)nn1)NCc1ccco1	-2%	-13%	/	-34%	-34%	11%
COc1cc(CN2CCN(C(=O)c3cccc4ccccc34)CC2)cc(OC)c1O	-4%	-2%	1	22µM*	50µM*	?
O=C1C(=Cc2cn(-c3ccccc3)nc2-c2ccc(OCc3ccccc3)cc2)SC(=S)N1CCS(=O)(=O)O	/	?	-65*	/	/	/
Cn1cnc(S(=O)(=O)N2CCC(C(=O)NCc3ccc(Cl)cc3)CC2)c1	2%	/	/	-3%	-7%	30%
S=c1[nH]nc(C2CCCCC2)n1/N=C/c1cccs1	-5%	-27%	-7	50µM*	-38%	-21%
CCCCCCCCCCCCCCCCCCc1ccc(C(=O)/C=C/C(=O)O)cc1	-4%	/	/	/	/	/
CCCc1ccc2oc(C(=O)N(Cc3ccncc3)CC3CCCO3)c(C)c2c1 (centres undefined)	-17%	-4%	-7	-20%	-29%	26%
CCOC(=O)Cc1csc(NS(=O)(=O)c2ccc(F)cc2)n1	16%	21µM*	-27	-17%[11.4 µM]	-6%	8%
CCc1ccc(OCCCCCn2ccnc2)cc1	-11%	1%	2	2.5µM*	50µM*	56µM*
CC[N+]1(C)[C@@H]2CC[C@H]1CC(OC(=O)[C@H]1CCC(C(=O)OC3C[C@H]4CC[C@@H](C3)[N+]4(C)CC)(c3ccccc3)c3ccccc31)C2 (some centres undefined)	-4%	-6%	-5	-1%	35%	24%
O=S(=O)(c1ccccc1)c1nc(-c2cccs2)oc1NCCCn1ccnc1	-5%	-4%	4	?	?	20%
COc1ccccc1C(=O)NNC(=O)C(=O)Nc1ccc(C)c(Cl)c1	-12%	30µM*	-2	-15%	-22%	-20%[57 µM]
CCCCOc1cccc(C2c3c(-c4cc(C)ccc4O)n[nH]c3C(=O)N2CCOC)c1 (centres undefined)	-17%	/	/	?	-34%	12%
CN1/C(=C\C(=O)COC(=O)CNC(=O)c2ccc3ccccc3c2)C(C)(C)c2ccccc21	-9%	19µM*	-14	-32%	-10%	-4%
COc1cc(OC)c(OC)cc1/C=N/NC(=O)C[n+]1ccccc1	-5%	-10%	10	-3%	-6%	15%
C#CCOCCOCCOCCNc1nc(N2CCOCC2)nc(N2CCN(C(=O)[C@H](Cc3cc4ccccc4[nH]3)n3cc([C@@H](N)C(C)CC)nn3)CC2)n1 (some centres undefined)	4%	-1%	2	?	?	21%
